# Screening results as filed in PubChem BioAssay.
# A selection: hits, their analogues and other compounds. The true share with any hit is near 2%.
# M1 ag parental = nonselective activator or artifact in parental CHO-K1 cells; Fluo-8 calcium fluorescence; scaled to maximal ATP response, vehicle zero; activation, % at 3 µM; actives 0.48% (n = 360,000); AID 602248; in the data active means activation above about 15%;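 further: untransfected CHO-K1 host cells lacking M1 receptor as counterscreen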
# CHO-K1 Ca PAM = M1 PAM counterscreen hit in parental CHO-K1 cells | ATP EC20, Fluo-8 calcium fluorescence; 0% at ATP EC20, 100% at ATP max | activation, % at 3 µM | actives 0.02% (n = 360,000) | AID 602247;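 active means activation above the run cutoff, the mean activation of all test compounds plus 3 SD, cut at about 40% in these data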;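 further: peak over basal fluorescence ratio in a 140 s read after ATP addition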
# CHRM4 antagonist = blocks acetylcholine activation of human M4 receptor; CHO-hM4 cells, ACh EC80, Fluo-8 calcium fluorescence; inhibition, % at 3 µM; actives 0.73% (n = 360,000); AID 624125;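 active means inhibition above its plate's cutoff, the mean inhibition of sample wells plus 3 SD, cut at about 27% in these data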
# Target sequence (P08173 whole entry, looked up): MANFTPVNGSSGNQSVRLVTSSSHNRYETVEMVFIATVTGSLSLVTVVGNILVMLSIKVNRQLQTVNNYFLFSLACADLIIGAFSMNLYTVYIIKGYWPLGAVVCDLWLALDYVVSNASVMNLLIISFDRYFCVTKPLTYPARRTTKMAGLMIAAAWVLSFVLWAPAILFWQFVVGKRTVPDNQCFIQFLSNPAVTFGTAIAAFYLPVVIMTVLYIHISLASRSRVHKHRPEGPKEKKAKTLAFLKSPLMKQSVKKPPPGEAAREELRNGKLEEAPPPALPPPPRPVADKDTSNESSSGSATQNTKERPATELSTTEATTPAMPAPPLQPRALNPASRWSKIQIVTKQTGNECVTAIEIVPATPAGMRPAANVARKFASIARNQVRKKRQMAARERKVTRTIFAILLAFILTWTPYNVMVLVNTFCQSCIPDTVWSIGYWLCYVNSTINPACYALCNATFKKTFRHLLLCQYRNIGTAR
# CHO-K1 Ca antag = nonselective inhibitor or artifact in parental CHO-K1 cells; actives 0.6% (n = 360,000); ATP-induced calcium, Fluo-8 fluorescence; AID 602250; inhibition, % at 3 µM;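 active means inhibition above a per-plate cutoff, the plate's mean sample inhibition plus 3 SD, cut at about 24% in these data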
# CHRM4 agonist = agonists of human muscarinic M4 receptor (CHRM4); P08173; CHO-K1 hM4/Gqi5, Fluo-8 calcium fluorescence; vehicle 0%, full acetylcholine response 100%; activation, % at 3 µM; actives 0.14% (n = 360,000); AID 624127;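 active means activation above the run mean over all test wells plus 3 SD, cut at about 32% in these data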;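 further: peak over basal fluorescence ratio per well then scaled between controls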
# M4 PAM = potentiates acetylcholine response at human M4 receptor. actives 0.4% (n = 360,000). P08173. CHO-K1 hM4/Gqi5, Fluo-8 calcium fluorescence, ACh EC20; 0% = ACh EC20, 100% = maximal ACh. activation, % at 3 µM;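 active means activation above its plate's cutoff, the mean activation of sample wells plus 3 SD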
# Hits are given with their value; – = inactive; · = no result shown.
SMILES,M1 ag parental,CHO-K1 Ca PAM,CHRM4 antagonist,CHO-K1 Ca antag,CHRM4 agonist,M4 PAM
COc1cccc(NC(=O)Nc2nc(SC(C)(C)C)ns2)c1,19,–,–,24,–,–
Cc1ccc(S(=O)(=O)CCC(=O)Nc2nnc(-c3ccccc3S(C)(=O)=O)o2)cc1,–,–,–,–,–,–
CCc1sc(C(=O)Nc2ncccc2O)cc1C,–,–,–,–,–,20
COc1ccc(OC)c(C2C(C#N)=C(N)Oc3c2c(C)nn3-c2ccc(C)cc2)c1 (stereo not drawn),–,–,–,28,–,–
COc1ccc2c(c1)C(=O)N1[C@H]3c4cc(C)ccc4OC[C@@H]3[C@H](c3ccccc3)[C@]1(C)C(=O)N2,–,–,33.6,–,–,–
Cc1cc([N+](=O)[O-])nn1CC(=O)N/N=C/c1ccccc1F,–,–,–,–,–,–
Cc1[nH]nc2c1C(CC(C)C)C(C#N)=C(N)O2 (stereo not drawn),–,–,–,–,–,–
CCOC(=O)c1ccc2nc(NC(=O)C(C)C)sc2c1,–,–,–,–,–,–
CCOc1cc(/C=C(\C#N)C(=O)NCc2cccnc2)ccc1O,–,–,–,32.5,–,–
Cc1ccc(NS(=O)(=O)c2ccc(C(=O)N3CCC3)cc2)cc1,–,–,–,–,–,–
CCC(C)NC(=O)CCS(=O)(=O)c1ccc(Br)s1 (stereo not drawn),–,–,–,–,–,–
Cn1c(=O)c2c(-c3ccccc3)n(CCCN3CCOCC3)cc2n(C)c1=O,–,–,–,28.9,–,–
CN1CCN(c2ccc(C(F)(F)F)cc2NC(=O)Nc2ccccc2)CC1,21,–,–,–,–,–
Cc1cccnc1CN1CCN(Cc2nc(C(c3ccccc3)c3ccccc3)no2)CC1,–,–,36,–,–,–
O=C(CCl)N(c1ccc(Cl)cc1)c1c[nH]c2ccccc12,–,–,34.8,–,–,–
O=C(NC1CCCCC1)C(=O)c1c(-c2ccccc2)[nH]c2ccccc12,–,–,–,27,–,–
Cc1cccc2cc3c(nc12)SC(=NCC1CCCO1)N(Cc1ccco1)C3 (stereo not drawn),–,–,–,–,–,–
Fc1cccc(NC(=S)NCc2ccccn2)c1,–,–,–,–,–,–
Oc1ccc2c(c1)OCC1(O)Cc3cc(O)c(O)cc3C21 (stereo not drawn),–,–,–,–,52,–
CC(C)(C)c1ccc(COn2ccnc2)cc1,–,–,–,–,–,–
COc1ccc(OC)c(NC2=C(Cl)C(=O)N(Cc3ccccc3)C2=O)c1,–,–,–,–,–,–
CCOc1ccc(N(C(=O)CNC(=O)c2ccco2)C(C(=O)NC2CCCC2)c2ccco2)cc1 (stereo not drawn),–,–,–,–,–,–
COC(CNC(=O)C1CCCN(S(=O)(=O)c2c(C)noc2/C=C/c2cccs2)C1)OC (stereo not drawn),15.5,–,–,–,–,–
COc1ccc(C(=O)Oc2ccc3oc(=O)sc3c2)cc1,–,–,58,–,–,–
CCN(CC(=O)Nc1ccc(NC(C)=O)cc1)C(=O)c1c(C)nn(-c2ccc(F)cc2)c1Cl,–,–,–,–,–,–
SMILES,M1 ag parental,CHO-K1 Ca PAM,CHRM4 antagonist,CHO-K1 Ca antag,CHRM4 agonist,M4 PAM
COc1ccc(CSc2nnc(NC(C)=O)s2)cc1[N+](=O)[O-],–,–,–,–,–,–
Cc1ccc(N/N=C(\C#N)C(=O)c2ccsc2)cc1,–,–,–,–,–,–
Cc1noc(C)c1C(=O)Nc1nc(-c2ccc([N+](=O)[O-])cc2)cs1,–,–,–,–,–,–
CC(=O)C1=C(O)C(=O)N(c2cccc(C(=O)O)c2)C1c1ccc(F)cc1 (stereo not drawn),–,–,–,–,–,–
O=C(NC1CCCCC1)c1cc(-c2ccc(Cl)cc2)on1,–,–,–,–,–,–
COc1nc(OC)nc(N2CCC(C(=O)Nc3cccc4c3CCCC4)CC2)n1,–,–,–,–,–,–
CNC(=O)COC(=O)c1ccccc1Oc1ccccc1,–,–,–,29,–,–
Cc1nc2sc(C(c3ccccc3)N3CCN(CCO)CC3)c(O)n2n1 (stereo not drawn),–,–,–,31,–,–
COC(=O)C1=C(C)N(Cc2ccco2)C(=O)/C1=C\c1ccc(N(C)C)cc1,–,–,–,–,–,–
Cc1ccc(NC(=S)Nc2ccc(Cl)c(Cl)c2)c(OC(F)F)c1,–,–,–,26.1,–,–
O=c1c2ccccc2ncn1-c1ccc([N+](=O)[O-])cc1Cl,–,–,–,24.0,–,–
Cc1ccc(Nc2nc(-c3c(C)nc4ccccn34)cs2)cc1,–,–,27,–,–,–
CCOc1ccc(NS(=O)(=O)c2ccc(C(=O)NCC3(N(C)C)CCCCC3)cc2)cc1,19,–,–,–,–,–
CC1CCCC(NC(=O)COC(=O)/C=C/c2ccc(S(=O)(=O)N3CCOCC3)cc2)C1C (stereo not drawn),19,–,–,–,–,–
Cc1nc2ccccc2n1Cc1ccccc1,–,–,–,–,–,–
O=C(NC(Nc1nc2ccc([N+](=O)[O-])cc2s1)(C(F)(F)F)C(F)(F)F)c1cccnc1,–,–,–,24,–,–
COCc1c(C(=O)OCC(=O)N2c3ccccc3CC2C)oc2ccccc12 (stereo not drawn),–,–,–,24.4,–,–
COc1ccc(NC(=O)Cn2nnc(C(=O)NCCc3ccccc3)c2N)cc1,19,–,–,–,–,–
CC(C)(C)c1ccc(C(=O)NCC2CCCN2S(=O)(=O)c2ccccc2)cc1 (stereo not drawn),–,–,–,–,–,–
CCCCOC(=O)n1c(=O)oc2ccccc21,–,–,–,–,–,–
COc1cccc(NC(=O)Nc2nc(SC)ns2)c1,–,–,–,–,–,–
CC1=NNC(=O)/C1=C\c1cn(-c2ccccc2)nc1-c1ccccc1,–,–,39.2,–,–,–
COc1ccccc1-c1nc(-c2ccc(C)nc2OC)no1,–,–,–,26.0,–,–
COc1cccc2sc(NN)nc12,–,–,–,–,–,–
Cc1cc2c(s1)Nc1ccccc1N=C2N1CCN(C)CC1,·,·,90,·,–,–
OC[C@H]1O[C@@H](O[C@@H]2[C@@H](CO)O[C@@](O)(CO)[C@H]2O)[C@H](O)[C@@H](O)[C@H]1O,–,–,–,27,–,–
CCc1nnc(NC(=O)CSc2nc3c(C)cccc3[nH]2)s1,–,–,–,–,–,–
CNc1ncnc2c1ncn2[C@H]1CN(Cc2ccncc2)C[C@@H](CO)O1,–,–,–,–,–,–
